Inconclusive results are not listed. The source made the active and inactive calls. Unless noted, the call rests on the fitted dose curve.
Key:
[1] = qHTS for Inhibitors of the Functional Ribonucleoprotein Complex (vRNP) of Lassa (LASV) Arenavirus: LASV Primary Screen - GLuc reporter signal (AID 1347082; calls by dose curve; tested in HEK293 reporter line; further: nearly all actives have a fitted effect of over 60% in size)
[2] = qHTS for Inhibitors of the Functional Ribonucleoprotein Complex (vRNP) of Lassa (LASV) Arenavirus: Viability assay - alamar blue signal for LASV Primary Screen (AID 1347083; calls by dose curve; tested in HEK293 reporter line; further: nearly all actives have a fitted effect of over 80% in size)
[3] = qHTS for Inhibitors of the Functional Ribonucleoprotein Complex (vRNP) of Lymphocytic Choriomeningitis Arenaviruses (LCMV): Viability assay - alamar blue signal for LCMV Primary Screen (AID 1347085; calls by dose curve; tested in HEK293 reporter line; further: nearly all actives have a fitted effect of over 80% in size)
[4] = target: Nucleoprotein (Lymphocytic choriomeningitis virus (strain Armstrong)) (UniProt P09992); experiment: qHTS for Inhibitors of the Functional Ribonucleoprotein Complex (vRNP) of Lymphocytic Choriomeningitis Arenaviruses (LCMV): LCMV Primary Screen - GLuc reporter signal (AID 1347086); further: nearly all actives have a fitted effect of over 70% in size
Nucleoprotein (Lymphocytic choriomeningitis virus (strain Armstrong)), sequence (P09992 whole entry, looked up): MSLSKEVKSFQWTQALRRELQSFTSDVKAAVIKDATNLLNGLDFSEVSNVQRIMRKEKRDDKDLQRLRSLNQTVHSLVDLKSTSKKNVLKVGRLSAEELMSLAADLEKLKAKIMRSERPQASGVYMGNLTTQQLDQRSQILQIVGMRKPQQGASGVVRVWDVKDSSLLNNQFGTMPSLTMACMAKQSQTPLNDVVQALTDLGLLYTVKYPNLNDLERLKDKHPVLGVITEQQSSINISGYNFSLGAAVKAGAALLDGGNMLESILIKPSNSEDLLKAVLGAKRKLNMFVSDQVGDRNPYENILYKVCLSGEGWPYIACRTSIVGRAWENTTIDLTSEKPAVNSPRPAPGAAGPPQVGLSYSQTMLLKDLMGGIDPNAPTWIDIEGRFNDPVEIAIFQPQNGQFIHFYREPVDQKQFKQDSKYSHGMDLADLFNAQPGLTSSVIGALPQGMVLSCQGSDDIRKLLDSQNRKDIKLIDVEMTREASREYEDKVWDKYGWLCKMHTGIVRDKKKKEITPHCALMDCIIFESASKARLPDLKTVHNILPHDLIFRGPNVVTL

Measured: Potency
Potency means the concentration at half of the fitted maximal effect.

C=C1C(=O)OC2C=C(CO)CCC=C(CO)CC(OC(=O)C(C)C)C12 (stereo not given)
inactive: all assays above

CC1(C)CC(=O)c2cc(O)ccc2O1
inactive: all assays above

COc1cc(C)c(C(=O)Oc2cc(C)c(C(=O)O)c(O)c2C)c(O)c1C
inactive: all assays above

C/C(=C/C=C/[C@@H](C)C(=O)O)[C@H]1CN[C@H](C(=O)O)[C@H]1CC(=O)O
inactive: all assays above

O=C1CCC[C@H]2[C@@H]3CCCN4CCC[C@H](CN12)[C@H]34
inactive: all assays above

COc1cc(O)c(C(C)=O)c2c1C=CC(C)(C)O2
inactive: all assays above

COc1c2ccoc2nc2c(OC)c(O[C@@H]3O[C@H](C)[C@@H](O)[C@@H](O)[C@H]3O)ccc12
inactive: all assays above

COc1c2ccoc2c(OC[C@@H](O)C(C)(C)O)c2oc(=O)ccc12
inactive: all assays above

Cc1ccc(C(C)C)cc1O
inactive: all assays above

COC(C)(C)[C@@H](O)COc1c2ccoc2cc2oc(=O)ccc12
inactive: all assays above

CC[C@@H]1C=C(C)C[C@H](C)C[C@H](OC)[C@H]2O[C@@](O)(C(=O)C(=O)N3CCCC[C@@H]3C(=O)O[C@H](C(C)=C[C@@H]3CC[C@H](Cl)[C@H](OC)C3)[C@H](C)[C@@H](O)CC1=O)[C@H](C)C[C@H]2OC
inactive: all assays above

C=C(C)C(O)COc1c2occc2c(OC)c2ccc(=O)oc12 (stereo not given)
inactive: all assays above

O=C1C=CC[C@H](/C=C/C[C@@H](O)C[C@H](O)CCc2ccccc2)O1
inactive: all assays above

CC(C)(O[C@@H]1O[C@H](CO)[C@@H](O)[C@H](O)[C@H]1O)[C@@H]1CC=C(C(=O)O)CC1
inactive: all assays above

CC(C)=CCC/C(C)=C/CC/C(C)=C/COc1ccc2ccc(=O)oc2c1
inactive: all assays above

C=CC(=O)Nc1cccc(Nc2nc(NC3CCC(N(C)C)CC3)nc3c2ncn3C(C)C)c1 (stereo not given)
active: [1] 2.17 µM | [2] 0.968 µM | [3] 0.544 µM | [4] 0.863 µM

COc1ccc(-c2coc3cc(O)cc(O)c3c2=O)cc1OC
inactive: all assays above

OCCc1c[nH]c2ccccc12
inactive: all assays above

C[C@@]12CC[C@H]3OC(=O)C=C3C1CC[C@@]13CC(CCC12)[C@](CO)(O[C@H]1O[C@H](CO)[C@@H](O)[C@H](O)[C@H]1O)C3 (stereo not given in full)
inactive: all assays above

C=C1[C@H]2O[C@H]2[C@@H](OC(C)=O)[C@@]2(C)[C@@H](OC(C)=O)C[C@@H](OC(C)=O)[C@@](C)(O)[C@@H]2[C@@H](OC(C)=O)[C@@]2(O)[C@@H](C)C(=O)O[C@H]2[C@H]1Cl
inactive: all assays above

CO[C@H]1C=CO[C@@]2(C)Oc3c(C)c(O)c4c(O)c(c5c(c4c3C2=O)NC2(CCN(CC(C)C)CC2)N=5)=NC(=O)C(C)=CC=C[C@H](C)[C@H](O)[C@@H](C)[C@@H](O)[C@@H](C)[C@H](OC(C)=O)[C@H]1C
inactive: all assays above

CCCCCCCCCO
inactive: all assays above

CC1=CCC(O)(C(C)C)CC1 (stereo not given)
inactive: all assays above

COC(=O)/C=C\C(=O)O
inactive: all assays above

O=c1[nH]cnc2c1ncn2C1OCC(O)C(O)C1O (stereo not given)
inactive: all assays above

CN(C)CCCO[C@@H]1[C@H]2OC(C)(C)O[C@H]2O[C@@H]1[C@H](O)CO
inactive: all assays above

Cc1ncsc1CCO
inactive: all assays above

C=C(C)[C@@H](O)COc1c2ccoc2cc2oc(=O)ccc12
inactive: all assays above

COc1ccc(CNC(=S)NCc2ccc(OC)cc2)cc1
inactive: all assays above

CC1=C(C(=O)O)N2C(=O)C(NC(=O)CCCC(=O)O)C2SC1 (stereo not given)
inactive: all assays above

COc1cc(-c2ccccc2)nc2ccccc12
inactive: all assays above

C[C@]12CCC3C(CC[C@H]4C[C@@H](O)CC[C@]34C)C1C[C@@H](O)C2=O (stereo not given in full)
inactive: all assays above

CC1=C(C=O)C(C)(C)CCC1
inactive: all assays above

O=c1[nH]c(=O)c2ncn(C3OC(CO)C(O)C3O)c2[nH]1 (stereo not given)
inactive: all assays above

CC/C=C\CCOC(C)=O
inactive: all assays above

OC1O[C@H](c2ccc3c(c2)OCO3)[C@H]2CO[C@H](c3ccc4c(c3)OCO4)[C@@H]12 (stereo not given in full)
inactive: all assays above

CC(=Cc1ccccc1)C=C1SC(=S)N(CC(=O)O)C1=O
inactive: all assays above

CNc1nc(-c2ccc3c(N)n[nH]c3c2)cc(N2C[C@@H](C(=O)NC3CCCCC3)CC[C@@H]2C)n1
active: [2] 24.3 µM | [3] 38.5 µM
inactive: [1] | [4]

COc1ccc(CCC(=O)O)cc1
inactive: all assays above

COC(=O)c1ccccc1OC
inactive: all assays above

C[C@@H]1CC[C@H]2[C@H](C)[C@H]3CC[C@H]4C5[C@@H](O)CC6=CC(=O)CC[C@]6(C)[C@H]5C[C@H]4C3C(=O)N2C1 (stereo not given in full)
inactive: all assays above

C/C=C/c1cc(OC)c2c(c1)[C@H](C)[C@@H](c1ccc(O)c(OC)c1)O2
inactive: all assays above

COC1=CC(=O)CC(C)C12Oc1cc(OC)cc(OC)c1C2=O (stereo not given)
inactive: all assays above

COc1ccc(-c2coc3cc(OC)cc(O)c3c2=O)cc1
inactive: all assays above

COc1c2c(c3c(c1OC)c(=O)c1ccccc1n3C)OCO2
inactive: all assays above

COc1ccc(-c2cc(=O)c3ccc(O)cc3o2)cc1
inactive: all assays above

Cc1cc(Nc2nc(N[C@@H](C)c3ccc(F)cc3)c(C#N)cc2F)n[nH]1
active: [2] 4.85 µM | [3] 10.9 µM
inactive: [1] | [4]

CC1(C)Oc2ccc3ccc(=O)oc3c2[C@@H](O)[C@H]1O
inactive: all assays above

CCCCCCCC/C=C/CCCOC(C)=O
inactive: all assays above

CSCCCN=C=S
inactive: all assays above

COc1cc(=O)n(C)c2c(OCC3OC(C)(C)OC3(C)C)cccc12 (stereo not given)
inactive: all assays above

NC(=O)NCCCC(=O)O
inactive: all assays above

Cc1c(O)c(C)c2c(c1O)C(=O)C[C@@H](c1ccccc1)O2
inactive: all assays above

CC1=CCC[C@@H]2[C@@](C)(CC/C(C)=C/C(=O)O)[C@H](C)CC[C@@]12C
inactive: all assays above

CC(C)CCCC(C)CCO (stereo not given)
inactive: all assays above

O=C(/C=C/c1ccc(O)c(O)c1)c1ccc(O)cc1O
inactive: all assays above

C[N+](C)(C)C[C@H](O)CC(=O)[O-]
inactive: all assays above

CC(=O)O[C@H]1C[C@@]2(O)[C@@H](OC(=O)c3ccccc3)C3[C@@](C)([C@@H](O)C[C@H]4OC[C@@]34OC(C)=O)[C@@H](O)[C@H](OC(C)=O)C(=C1C)C2(C)C (stereo not given in full)
inactive: all assays above

C=C[C@]1(C)Cc2occ(C)c2C[C@H]1C(=C)C(=O)O
inactive: all assays above

Nc1nccc(-c2ccc3noc(-c4ccc(Cl)cc4)c3c2)n1
active: [1] 2.43 µM | [2] 7.69 µM | [3] 6.85 µM | [4] 4.85 µM

Source: PubChem BioAssay (NCATS)
